Experimental data as given in PubChem BioAssay (NCI).
This is part of a sample that, as a whole, favours compounds with a hit. Of some 83,000 tested, about 20% had one in any assay.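 For each line, cells grew in 96-well plates with the test compound present at a single concentration for 48 hours.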 Unmarked numbers belong to inactive results. Active and inactive are the calls of the source. How the source made its calls: active means growth percent below 10; inactive means the rest.

system: SK-MEL-5 melanoma; experiment: NCI-60 one-dose screen, 48 h (100 = growth as untreated, 0 = no growth, -100 = all killed); details: 10 µM unless noted

In order of rising growth:
1. c1ccc2[nH]c(-c3cc(-c4ccc5c(c4)OCO5)n[nH]3)nc2c1  13.2%
2. Fc1ccc2nc(-c3cc(-c4ccc5c(c4)OCO5)n[nH]3)[nH]c2c1  20.4%
3. Nc1c(C(=O)Nc2cccc(Br)c2)sc2nc3c(cc12)C(=O)CCC3  20.5%
4. COc1ccc(-c2cc(/C=C/C(=O)c3ccc(N)cc3)[nH]n2)cc1  23.9%
5. CC(C)(C)c1[nH]nc2c1C(c1cc3ccccc3[nH]c1=O)Nc1cc(C(=O)OCc3ccccc3)ccc1N2 (stereo not drawn)  39.3%
6. CC(C)(C)c1ccc(OCCCCCCCN2CCNCC2)cc1  43.9%
7. CC(C)(C)c1cc(-n2c(-c3ccc(Cl)cc3)nc3cc(C(=O)Nc4ccc(Cl)cc4)ccc32)n[nH]1  44.8%
8. COc1cc2c(cc1OC)C(=O)/C(=C/c1cc(-c3ccc4c(c3)OCO4)n[nH]1)C2  48.4%
9. O=C1C(Cl)=C(Nc2ccc(S(=O)(=O)c3ccc(NC4=C(Cl)C(=O)c5ccccc5C4=O)cc3)cc2)C(=O)c2ccccc21  49.3%
10. COc1ccc(-c2cc(/C=C/C(=O)c3ccc(OC)c(OC)c3)[nH]n2)cc1  51.3%
11. Cn1cc(-c2csc(-c3cn(C(=O)OC(C)(C)C)c4ccccc34)n2)c2cccnc21  64%
12. NC1(N)C=CC2=C(C=C1)C1(N)C3=C(C=CC(N)(N)C=C3)N2C2(N)C3=C(C=CC(N)(N)C=C3)N1C1=C2C=CC(N)(N)C=C1  75%
13. COc1ccc2c(c1)C/C(=C\c1cc(-c3cc(OC)c(OC)c(OC)c3)n[nH]1)C2=O  75.5%
14. O=c1c2sc3ncc(Br)cc3c2ncn1-c1cccc(Cl)c1  76.2%
15. CCc1ccc(-c2ccc(Nc3ccccc3)nn2)cc1S(N)(=O)=O  79.8%
16. COc1ccc(-c2nc3ccccn3c2-c2nc3ccc(Cl)cc3[nH]2)cc1  83%
17. C=C(C)[C@@H]1CC[C@]2(C)[C@H](CC=C3[C@@H]4CC(C)(C)CC[C@]4(C=O)CC[C@]32C)[C@@]1(C)CCCN  83%
18. COc1ccc(NC(=O)c2ccc3c(c2)nc(-c2cc4ccccc4[nH]c2=O)n3-c2cc(C(C)(C)C)[nH]n2)cc1  84%
19. COc1ccc2c(c1)C/C(=C\c1cc(-c3ccc4c(c3)OCO4)n[nH]1)C2=O  88.5%
20. CCCCC(=O)OC1CCCCC1C (stereo not drawn)  91.2%
21. Cn1cc(-c2nc(-c3c[nH]c4ncccc34)cs2)c2ccccc21  94.2%
22. COc1ccc2nc(-c3c(-c4ccccc4)nc4ncccn34)[nH]c2c1  95.6%
23. O=c1c(CNc2ccc(S(=O)(=O)Nc3ncccn3)cc2)coc2ccccc12  95.9%
24. CC(C)=CCC[C@](C)(O)[C@H]1CC[C@]2(C)[C@@H]1CC[C@@H]1[C@@]3(C)C/C(=C/c4ccc(Br)cc4)C(=O)C(C)(C)[C@@H]3CC[C@]12C  96.8%
25. O=c1c(CNc2ccc(S(=O)(=O)Nc3nccs3)cc2)coc2ccccc12  98.3%
26. Nc1ccc(Br)cn1  100%
27. Cc1nn(-c2ccc(Br)cc2)c2nc3[nH]c(=O)[nH]c(=O)c3nc12  100%
28. COc1ccc(/C=C/C(=O)NCCO)cc1  101%
29. O=Cc1nc2ccccc2[nH]1  102%
30. Nc1nc2c(c(=O)[nH]1)C(c1ccc3c(c1)OCO3)C=C(C(=O)O)N2 (stereo not drawn)  102%
31. O=C1NC(=Nc2ccc(S(=O)(=O)Nc3nccs3)cc2)S/C1=C\c1coc2ccccc2c1=O  103%
32. Nc1ccc(Cl)cn1  103%

In the case of `Cc1ccc(-c2nc([P+](c3ccccc3)(c3ccccc3)c3ccccc3)c(N3CCOCC3)o2)cc1`, the growth is reported as -95.5% (active).
With `COc1cccc(NC(=O)c2sc3nc4c(cc3c2N)C(=O)CCC4)c1` the growth was 3.83% (active).
`COc1cc(-c2cc(-c3nc4ccc(F)cc4[nH]3)[nH]n2)cc(OC)c1OC` was tested, and the growth was -50.2% (active).
For `COC(=O)[C@]12CC[C@@H](C(=O)/C=C/c3cccnc3)[C@@H]1[C@H]1CC[C@@H]3[C@@]4(C)C/C(=C/c5cccnc5)C(=O)C(C)(C)[C@@H]4CC[C@@]3(C)[C@]1(C)CC2`, the growth was -98.9% (active).
`COc1ccc2nc(-c3cc(-c4cc(OC)c(OC)c(OC)c4)n[nH]3)[nH]c2c1` was tested, and the growth was -92.9% (active).
With `COc1cc(-c2cc(-c3nc4ccccc4[nH]3)[nH]n2)cc(OC)c1OC` the growth was -44.4% (active).
